High-throughput results deposited in PubChem by The Scripps Research Institute Molecular Screening Center.
Compounds with a hit are over-represented: about 4.1% of the library has one in this group of screens.
hcDAF12 agonist = activators of H. contortus DAF-12 nuclear receptor; actives 1.4% (n = 370,000); activation, % at 6.8 µM; HEK293 hcDAF-12 lit1-tk-luc reporter, luminescence; 0% DMSO, 100% Δ7-dafachronic acid;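 active = activation above the mean of all tested compounds plus 3 SD, cut at about 5.5% in these data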;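 also: 100% = response to 3 µM Δ7-dafachronic acid high control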
DAX1 inh-1 = inhibitors of human orphan nuclear receptor DAX1 (NR0B1); P51843; AID 504766; actives 0.99% (n = 340,000); inhibition, % at 6.75 µM; HEK293 Gal4-DAX1 luciferase reporter, luminescence;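 active = inhibition above the mean over all tested compounds plus 3 SD, cut at about 4.2% in these data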;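 also: 0% = DAX1-transfected cells with DMSO and 100% = empty-vector control cells with DMSO; inhibition shows as a rise in luminescence from relieved DAX1 repression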
Target sequence (P51843 207-470 limits assumed): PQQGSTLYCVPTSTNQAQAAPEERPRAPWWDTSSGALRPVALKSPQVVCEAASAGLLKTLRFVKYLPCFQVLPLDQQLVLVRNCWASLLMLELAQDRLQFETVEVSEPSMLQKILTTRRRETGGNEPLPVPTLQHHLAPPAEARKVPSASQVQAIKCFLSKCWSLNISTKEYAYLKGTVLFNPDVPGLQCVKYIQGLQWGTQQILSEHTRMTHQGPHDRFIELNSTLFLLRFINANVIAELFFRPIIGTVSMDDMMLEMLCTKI
hgDAF12 agonist = agonists of H. glycines DAF-12 nuclear receptor; actives 1.8% (n = 370,000); activation, % at 6.8 µM; HEK293 GAL4-hgDAF12 UAS-luciferase reporter, agonist luminescence; normalized to butyrate control; AID 687014;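 active = activation above a cutoff set at the mean of all screened compounds plus 3 SD, cut at about 10% in these data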;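 also: 0% = DMSO wells and 100% = sodium butyrate wells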
DAX1 inh-2 = DAX1 (NR0B1) inhibition, primary screen; HEK293T StAR-luciferase reporter, SF-1/DAX-1 repression relief; actives 1.1% (n = 370,000); inhibition, % at 6.8 µM;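 active = inhibition above the mean over all tested compounds plus 3 SD, cut at about 3.6% in these data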;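 also: 0% = DAX-1 cells with DMSO and 100% = cells lacking DAX-1 with DMSO; higher inhibition means more luminescence from relief of DAX-1 repression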
ssDAF12 agonist = activates DAF-12 receptor from parasite S. stercoralis | HEK293 ssDAF-12/GRIP1 lit1-tk-luc reporter, luminescence; % of 3 µM dafachronic acid response | activation, % at 6.8 µM | actives 1% (n = 370,000) | AID 652126;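 active = activation above the mean over all tested compounds plus 3 SD, cut at about 0.9% in these data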;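 also: 0% = DMSO-only wells and 100% = 3 µM delta7-dafachronic acid wells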
* = called active by the depositor; . = no result given.

SMILES | hcDAF12 agonist | DAX1 inh-1 | hgDAF12 agonist | DAX1 inh-2 | ssDAF12 agonist
CC(=O)N1CCN(C2=NC(=O)N(c3ccc(Br)cc3)C(=O)C2)CC1 | -1 | . | -3 | 0 | -2
Nc1ccc(S(N)(=O)=O)cc1N | 4 | 7.3* | 13* | 3 | 1
CCCCn1nnnc1SCC(=O)N1CCN(C(=O)c2ccco2)CC1 | -1 | 0 | -1 | 1 | -1
Nn1c(SCC(=O)Nc2ccccc2-c2ccccc2)nnc1-c1cc(-c2ccc(Cl)cc2)n[nH]1 | -3 | . | -1 | -1 | -1
Cc1cc(NC(=O)c2ccc(Cl)cc2Cl)no1 | 5 | 6.7* | 12* | 3 | 0
O=C(CSc1nnc2ccccn12)N1CCc2ccccc2C1 | 1 | 1 | 4 | 1 | 0
COc1ccc(/C=N/Nc2nc3ccccc3[nH]2)c(OC)c1OC | -3 | 7.5* | -4 | 0 | -3
O=c1c2cc(NC(=S)N3CCCCC3)ccc2nc2n1CCCCC2 | 0 | 0 | 5 | -1 | 1.1*
COc1ccc(Nc2cc(Nc3ccccc3)ncn2)cc1 | 6.0* | 1 | 6 | 1 | 0
Cc1cc(C(=O)COC(=O)c2ccc(O)cc2)c(C)n1-c1ccccc1F | 0 | 1 | 0 | 0 | -2
Nc1c(-c2ccccc2)cnn1-c1ccc(C(=O)O)cc1 | 3 | 0 | 12* | 2 | 0
O=C(Nc1ccc2c(c1)OCO2)c1c(Cl)nc2sccn12 | 5.9* | 3 | 9 | 2 | 0
CC(C)(C)C(=O)O[C@@H]1CCC[C@@]2(C(=O)N(Cc3ccccc3)c3ccccc32)[C@H]1NC(=O)CCc1ccccc1 | -3 | . | -1 | 0 | -1
COC(=O)c1ccc(N=Cc2c(-c3ccccc3)[nH][nH]c2=O)cc1 | 3 | 0 | -2 | 0 | 1.5*
CCOC(=O)N1CCC(Nc2c(-c3ccc(C)cc3)c(=O)c2=O)CC1 | 0 | -1 | -2 | 0 | 3.5*
C[C@@H]1CCCCO[C@@H](CN(C)CC2CCCCC2)[C@@H](C)CN([C@H](C)CO)C(=O)c2cc(NC(=O)Nc3ccc4c(c3)OCO4)ccc2O1 | -2 | . | 2 | 3 | -1
O=C(N/N=C/c1cccc(OC(=O)N2CCOCC2)c1)c1cccs1 | 4 | 1 | 11* | 1 | -1
COC(=O)[C@]12C[C@H](CC(=O)NCc3ccccc3)C(=O)N(Cc3ccco3)C1=C[C@H](C1CCCC1)O[C@@H]2C | -2 | . | -1 | 0 | -1
O=C(NCCN1CCC(n2c(=O)[nH]c3ccccc32)CC1)c1cccc(F)c1 | -2 | . | -1 | 0 | 0
Cc1ccc(S(=O)(=O)NN=C2CCc3ccccc32)cc1 | 4 | 1 | 5 | 0 | 1.6*
O=[N+]([O-])c1ccc(-c2cn3ccccc3n2)cc1 | 2 | . | 7 | 2 | 0
COc1cccc(C2c3[nH]c4ccccc4c3C[C@H]3C(=O)N(c4ccccc4C(=O)NCCCN4CCOCC4)C(=O)N23)c1 (stereo partly specified) | 5.7* | -1 | -1 | -1 | -1
C[C@H](NC(=O)c1[nH]cnc1C(=O)Nc1ccccc1F)c1ccccc1 | -2 | 1 | 2 | 0 | -1
CCOC(=O)[C@]12CCCC=C1N(CCCOC)C(=O)[C@@H]2CC(=O)N1CCN(C(=O)c2ccco2)CC1 | 1 | . | 0 | -1 | -1
CCc1nnc(NC(=O)/C=C/c2ccco2)s1 | 1 | 0 | 7 | 1 | -1
SMILES | hcDAF12 agonist | DAX1 inh-1 | hgDAF12 agonist | DAX1 inh-2 | ssDAF12 agonist
O=C(NC(Cc1c[nH]c2ccccc12)C(=O)O)c1cccc(S(=O)(=O)N2CCCCC2)c1 (stereo unspecified) | 5.7* | 0 | 1 | 0 | -1
COC(=O)[C@H](C(C)C)N1CCc2nnn(CC3CCCCC3)c2-c2ccccc2S1(=O)=O | -4 | . | -1 | 0 | -1
COc1ccc(N=C2SCC(c3ccccc3)=NN2C)cc1 | -1 | 4.3* | -2 | 1 | -1
O=c1ccc(N=Nc2ccccc2)ccc1O | 4 | 0 | 4 | 0 | 0
COc1ccc2c(n1)Sc1nc3ccccc3nc1N2 | 2 | 5.5* | 4 | -2 | 1
CN(C)c1ccc(C(=O)N/N=C/c2ccccn2)cc1 | 1 | 0 | 12* | 3.6* | 0
CC(C)CCNC(=O)C1COC(O)(C(Cc2ccccc2)NC(=O)[C@@H](NC(=O)OCc2ccccc2)C(C)C)CN1 (stereo partly specified) | 0 | . | -2 | . | 0
CC(=O)Nc1ccc(NC(=O)Oc2ccccc2)cc1 | -1 | -1 | 3 | 0 | 0
O=C(c1ccccc1)c1ccc2c(c1)OCCOCCOCCO2 | 0 | 2 | -2 | 0 | -1
O=c1cc(-c2ccccc2)nc2n1Cc1ccccc1-2 | 1 | 0 | 3 | -1 | -2
O=C(NCCc1c[nH]c2ccccc12)c1ccccc1 | 2 | 1 | 7 | 0 | -1
COc1ccc2nc(NC(=O)c3cc(C)oc3C)sc2c1 | 1 | 0 | 11* | 2 | 0
Cn1cnc(S(=O)(=O)NCc2cccs2)c1 | 0 | 3 | 1 | 0 | 1.6*
CCCC1NC(=O)c2cc3ccccc3cc2-n2c1nc1ccc(C)cc1c2=O (stereo unspecified) | 1 | 2 | 0 | 2 | 0
Cc1cccc(S(=O)(=O)N(C)C[C@H]2OCc3cnnn3CCCC(=O)N([C@H](C)CO)C[C@H]2C)c1 | 0 | 4.4* | 1 | 1 | 1
O=C(CCc1ccccc1)Nc1ccccc1F | 2 | 2 | 12* | 3.7* | 0
OC1(Cc2ccccc2)CCN(c2ncnc3sccc23)CC1 | -6 | . | -9 | . | -2
Cc1cc(OCC(=O)OCC(=O)NC2CCCCCC2)ccc1Cl | 0 | 0 | -1 | 1 | -1
COc1cccc(C(NC(C)=O)c2nc(-c3ccc(F)c(Cl)c3)cs2)c1 (stereo unspecified) | 0 | . | -1 | -2 | 0
O=C1c2cccc3c2C2(O)c4c1cccc4C(=O)c1cccc(c12)C3=O | 0 | -2 | 2 | 0 | -1
COc1ccc2nc3sc(C(=O)NCCN4CCc5ccccc5C4)cc3cc2c1 | 5 | -1 | 12* | 1 | 0
Cc1cc(C(=O)N/N=C/c2c(C)nn(-c3ccccc3)c2Cl)n[nH]1 | 1 | . | 3 | 0 | -1
COc1ccc2cc(-c3cc(C(=O)OCC(=O)NC4CCS(=O)(=O)C4)c4ccccc4n3)ccc2c1 (stereo unspecified) | 4 | -1 | 15* | 4.4* | 0
Cc1cc(NC(=O)c2cc(-c3ccc(C)s3)nc3ccccc23)no1 | 1 | 1 | 3 | -1 | 1.7*
CCCOc1ccc(-c2nc(SCc3ccccc3)[nH]c(=O)c2C#N)cc1OC | 0 | 1 | 0 | 1 | 4.3*
